This is an account of results in PubChem BioAssay.

Active and inactive are the calls of the source. Unless noted, how the calls were made is not given here.

Experiment [1] in a line: HepG2 liver cancer cell viability effects, profiling panel, resazurin fluorescence, 24 h, PK04 Diversity Set (AID 1172). Further: test concentration not given here. As to conditions: higher = more signal.
Experiment [2] in a line: basal S. cerevisiae growth modulation, no modifier, primary screen, OD600, strain BY4716, 24 h, basal condition (AID 1173). As to conditions: OD600, 24 h, higher = more signal, called active from +8 up or from −8 down.
The nature of experiment [3]: MM1S myeloma cell viability, profiling panel, resazurin fluorescence, basal, 24 h, PK04 Diversity Set (AID 1174).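 Further: MM1S multiple myeloma cell line; test concentration not given here.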 As to conditions: higher = more signal, called active from +8 up or from −8 down.
In experiment [4] the target is Dihydroorotate dehydrogenase (quinone), mitochondrial (Plasmodium falciparum (isolate 3D7)) (UniProt Q08210). In words: PfDHODH enzyme inhibitors, primary screen, biochemical, C-terminal His tag, absorbance 600 nm (AID 1175).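 Further: recombinant parasite enzyme with a five histidine tag at its C terminus; test concentration not given here.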 As to conditions: DCIP absorbance 600 nm, higher = more signal, called active from +8 up or from −8 down.
A short description of experiment [5]: P. aeruginosa biofilm formation inhibitors, primary screen, strain PAO1, LB-PBS medium, absorbance 600 nm (AID 1176). Further: test concentration not given here. As to conditions: P. aeruginosa PAO1 growth/biofilm, A600, 12 h; higher = more signal.
Experiment [6] can be described thus: S. cerevisiae RM11-1a growth modifiers, primary screen, strain RM11-1a, OD600, basal, 24 h (AID 1177).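 Further: cultures grown under basal conditions with no added stressor; test concentration not given here.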 As to conditions: OD600, 24 h, higher = more signal, called active from +8 up or from −8 down.
Experiment [7] in a line: E. coli acrAB mutant growth effects, primary screen, E. coli filamentation inducers, strain DRC39, OD650, 24 h (AID 1178).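 Further: growth measured as culture turbidity by optical density at 650 nm; test concentration not given here.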 As to conditions: higher = more signal, called active from +8 up or from −8 down.
Experiment [8] can be described thus: E. coli acrAB mutant growth effects, primary screen, E. coli filamentation inducers, strain DRC39, OD650, 48 h (AID 1179).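 Further: screen aims at cell division blockers that make cells filament.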 As to conditions: E. coli DRC39 delta-acrAB growth, higher = more signal, called active from +8 up or from −8 down.
Experiment [9] can be described thus: RPMI8226 myeloma cell viability, profiling panel, resazurin fluorescence, basal, 24 h, PK04 Diversity Set (AID 1180).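 Further: RPMI8826 multiple myeloma cell line at 5000 cells per well; test concentration not given here.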 As to conditions: higher = more signal. In general terms: Resazurin is reduced to fluorescent resorufin, in cell work by metabolically active cells.
For experiment [10], the target named is E3 ubiquitin-protein ligase XIAP (Homo sapiens) (UniProt P98170). In words: XIAP binders, primary screen, biophysical, small-molecule microarray, fluorescence 635 nm (AID 1181).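 Further: score merges 667 nm emission and signal to noise over triplicate slides.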 As to conditions: small-molecule microarray binding, higher = more signal.
Sequence of E3 ubiquitin-protein ligase XIAP (Homo sapiens) (P98170 whole entry, looked up): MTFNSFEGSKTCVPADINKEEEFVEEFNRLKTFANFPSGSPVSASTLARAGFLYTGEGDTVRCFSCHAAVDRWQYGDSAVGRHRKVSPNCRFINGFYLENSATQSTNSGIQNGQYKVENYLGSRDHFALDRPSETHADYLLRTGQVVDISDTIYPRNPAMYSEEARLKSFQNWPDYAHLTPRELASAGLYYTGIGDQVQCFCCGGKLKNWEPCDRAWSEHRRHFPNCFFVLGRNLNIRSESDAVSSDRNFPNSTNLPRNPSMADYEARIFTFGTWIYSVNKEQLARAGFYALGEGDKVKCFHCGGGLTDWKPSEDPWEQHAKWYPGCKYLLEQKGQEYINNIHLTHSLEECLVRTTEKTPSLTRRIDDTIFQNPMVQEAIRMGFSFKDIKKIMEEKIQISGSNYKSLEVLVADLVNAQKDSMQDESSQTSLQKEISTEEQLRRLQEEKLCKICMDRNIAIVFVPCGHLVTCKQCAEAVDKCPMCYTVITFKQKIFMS

Sequence of Dihydroorotate dehydrogenase (quinone), mitochondrial (Plasmodium falciparum (isolate 3D7)) (Q08210 whole entry, looked up): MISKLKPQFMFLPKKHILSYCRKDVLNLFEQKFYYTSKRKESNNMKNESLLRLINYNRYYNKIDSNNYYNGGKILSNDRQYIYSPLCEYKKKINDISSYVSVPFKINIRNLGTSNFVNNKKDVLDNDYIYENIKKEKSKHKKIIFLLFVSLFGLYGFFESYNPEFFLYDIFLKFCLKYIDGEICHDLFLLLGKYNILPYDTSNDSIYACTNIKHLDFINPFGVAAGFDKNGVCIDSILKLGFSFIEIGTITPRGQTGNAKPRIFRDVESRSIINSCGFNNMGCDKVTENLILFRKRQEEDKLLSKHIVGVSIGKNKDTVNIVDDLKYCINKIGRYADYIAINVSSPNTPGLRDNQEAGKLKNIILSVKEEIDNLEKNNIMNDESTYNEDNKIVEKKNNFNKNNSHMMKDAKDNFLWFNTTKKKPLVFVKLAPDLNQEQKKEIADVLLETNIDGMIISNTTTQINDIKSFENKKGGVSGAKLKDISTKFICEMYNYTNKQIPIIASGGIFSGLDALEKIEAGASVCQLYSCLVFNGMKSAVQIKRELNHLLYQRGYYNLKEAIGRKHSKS

With `CC(C)CNC(=O)[C@@]1(C)c2ccccc2C(=O)N(C(C)C)[C@H]1c1ccc(CO)cc1`, the z-score in experiment [1] was -0.174; in experiment [2], -0.128 (inactive); in experiment [3], -0.434 (inactive); in experiment [5] it was -0.273 (inactive); in [6] it was -0.207 (inactive); in experiment [7], -0.314 (inactive). Further, the z-score in [8] was -0.049 (inactive); in [9], -0.434. For the same molecule, the composite z-score was -0.449 (inactive) in experiment [4] and -0.135 in experiment [10].

With `COc1ccc(C(=O)Nc2cccc(CN3C(=O)[C@@]4(O[C@@H](CC(=O)N5Cc6ccccc6C[C@H]5CO)[C@H]([Si](C)(C)c5ccc(OC)cc5)[C@H]4C)c4ccccc43)c2)cc1`, the z-score is -0.79 in [1]; 0.147 (inactive) in [2]; -3.05 (inactive) in experiment [3]; 1.42 (inactive) in experiment [5]; 1.91 (inactive) in experiment [6]; 0.978 (inactive) in experiment [7]. For the same molecule, the results for the z-score in [8] and in experiment [9] were 0.621 (inactive) and -1.99, respectively. Further, the composite z-score in experiment [4] is -4.98 (inactive); in [10], -0.0525.

As for `C=CCN1Cc2ccccc2C[C@]2(N=C(c3ccc(OCCCO)cc3)O[C@@H]2c2ccccc2)C1=O`, the z-score is -0.677 in experiment [1]; -1.35 (inactive) in experiment [2]; -2.24 (inactive) in experiment [3]; 1.32 (inactive) in experiment [5]; -0.211 (inactive) in experiment [6]; 1.13 (inactive) in experiment [7]. Also, the z-score in experiment [8] is 1.09 (inactive); in [9], -2.07. For the same molecule, the composite z-score in experiment [4] is -1.1 (inactive); in experiment [10], -0.186.

Consider `C=CC[C@]1(C(=O)O)N=C(c2ccc(OCCCO)cc2)O[C@H]1c1ccccc1CN=[N+]=[N-]`, for which the z-score in experiment [1] is 0.13; in experiment [2], -0.518 (inactive); in experiment [3] it was -2.6 (inactive); in experiment [5], -0.555 (inactive); in experiment [6] it was 0.363 (inactive); in experiment [7], 0.104 (inactive). The z-score is 0.619 (inactive) in [8] and -0.728 in experiment [9]. Moreover, the composite z-score is 0.381 (inactive) in [4] and 0.117 in experiment [10].

Consider `OCCCc1cc[n+](Cc2cccc(OC(F)(F)F)c2)cc1`, for which the z-score was 0.887 in experiment [1]; -1.08 (inactive) in experiment [2]; 0.499 (inactive) in experiment [3]; 0.0898 (inactive) in experiment [5]; 0.616 (inactive) in experiment [6]; 0.453 (inactive) in experiment [7]. In addition, the z-score is 0.159 (inactive) in experiment [8] and -0.326 in [9]. Further, the composite z-score in [4] is -3.59 (inactive); in [10] it was 0.337.

For `CCCCCN1CC=CC23O[C@@H]4C=CCCOC(=O)C4[C@H]2C(=O)N(CCCO)[C@@H]3C1=O` (stereo not given in full), the z-score in experiment [1] was 0.457; in experiment [2] it was -0.613 (inactive); in [3], 0.435 (inactive); in experiment [5], -0.289 (inactive); in experiment [6], -0.126 (inactive); in [7] it was -0.761 (inactive). For the same molecule, the z-score in experiment [8] was -0.251 (inactive); in experiment [9], -0.0665. Also, the composite z-score in experiment [4] is -1.36 (inactive); in [10], -0.162.

Regarding `CCOC(=O)C1=C[C@@H](C(C)(C)C)N(S(=O)(=O)c2ccc(C)cc2)[C@H]1c1ccc(Cl)c(Cl)c1`, the z-score in experiment [1] was -0.331; in [2], 1.63 (inactive); in experiment [3], -1.01 (inactive); in experiment [5], 0.546 (inactive); in experiment [6], 1.26 (inactive); in experiment [7] it was -0.723 (inactive). The figures for the z-score in experiment [8] and in [9] were -0.398 (inactive) and -2.92, respectively. Besides, the composite z-score was 0.89 (inactive) in [4] and -0.0351 in [10].

On to `CCOC(=O)C[C@H]1[C@H](OC(=O)c2cc3ccccc3oc2=O)[C@@H](NC(=O)c2ccc3ccccc3c2)c2cc(OCCCO)ccc2N1C(=O)c1ccccc1`, for which the z-score in [1] was -0.438; in [2], -1.31 (inactive); in experiment [3], -0.382 (inactive); in [5], -0.647 (inactive); in [6], -0.283 (inactive); in experiment [7], -0.464 (inactive). Further, the z-score in experiment [8] is -1.03 (inactive); in experiment [9] it was -0.486. Moreover, the composite z-score in [4] was -2.91 (inactive); in experiment [10], 0.0871.

`C[N+](C)(C)CCCC[C@@H]1NC(=O)[C@H]2C[C@@H](C(=O)O)[C@@H](c3cccc(OCCO)c3)N2C1=O`: the z-score in experiment [1] is 0.352; in [2], -1.32 (inactive); in [3], 0.644 (inactive); in experiment [5] it was 0.0751 (inactive); in experiment [6] it was -0.625 (inactive); in [7], 0.406 (inactive). Besides, the z-score was 0.871 (inactive) in [8] and 0.773 in experiment [9]. Moreover, the composite z-score in experiment [4] was 0.16 (inactive); in [10] it was 0.353.

On to `Cc1ccc(S(=O)(=O)N2CC(C(=O)O)=CCC2c2ccccc2)cc1` (stereo not given), for which the z-score in experiment [1] is -1.31; in experiment [2], 0.558 (inactive); in experiment [3], -2.27 (inactive); in experiment [5] it was 0.12 (inactive); in experiment [6], 0.437 (inactive); in experiment [7] it was -1.28 (inactive). The values for the z-score in [8] and in experiment [9] were -1.15 (inactive) and -0.931, respectively. Moreover, the figures for the composite z-score in experiment [4] and in [10] were 0.154 (inactive) and 0.155, respectively.

Consider `CN(C)CCCCNC(=O)[C@@H]1C[C@@H]2C(=O)N[C@@H](CCCCN)C(=O)N2[C@@H]1c1cccc(OCCO)c1`, for which the z-score in experiment [1] is 0.0914; in experiment [2] it was -0.191 (inactive); in [3], -0.332 (inactive); in experiment [5], 0.836 (inactive); in experiment [6], -0.147 (inactive); in experiment [7] it was -0.383 (inactive). Besides, the figures for the z-score in [8] and in experiment [9] were -1 (inactive) and -0.165, respectively. In addition, the results for the composite z-score in experiment [4] and in experiment [10] were -0.318 (inactive) and -0.32, respectively.

Regarding `Cc1ccc([C@H]2C(C(=O)O)=C[C@@H](C(C)C)N2S(=O)(=O)c2ccc(C)cc2)cc1`, the z-score in experiment [1] is -0.357; in experiment [2], -0.502 (inactive); in experiment [3], -0.645 (inactive); in experiment [5], 0.546 (inactive); in experiment [6], -0.577 (inactive); in experiment [7], -0.717 (inactive). The z-score in experiment [8] was 0.0184 (inactive); in experiment [9], -1.4. Further, the composite z-score is -0.695 (inactive) in experiment [4] and 0.0264 in experiment [10].

`C=CC[C@@]1(C(=O)NCCN2CCOCC2)N=C(c2ccc(OCCCO)cc2)O[C@@H]1c1ccccc1CN=[N+]=[N-]`: the z-score is -0.0014 in experiment [1]; -1.4 (inactive) in [2]; 0.331 (inactive) in [3]; 0.466 (inactive) in [5]; -0.425 (inactive) in experiment [6]; 0.677 (inactive) in [7]. In addition, the z-score in experiment [8] was -0.498 (inactive); in [9], -0.354. The composite z-score in [4] is 0.45 (inactive); in [10] it was 0.272.
